Measurements published in PubChem BioAssay AID651958 (The Scripps Research Institute Molecular Screening Center, 2012).
The campaign covered roughly 370,000 compounds. About 2,000 (0.54%) were called active. Shown is part of a subset that was picked to be rich in actives. Values without a mark were called inactive. No stated cut-off is given here; in the data, active means inhibition above about 30%; inactive means the rest.

Test system: Crimean-Congo hemorrhagic fever virus L polyprotein viral ovarian tumor (vOTU) protease domain
Experiment: CCHFV vOTU protease inhibitors, primary screen, biochemical, Pep-AMC substrate, fluorescence (AID 651958); further: 0% = vehicle wells with enzyme and 100% = no enzyme wells
Settings: at 11.5 µM, hits give high values

Compound | inhibition
CCN(CC(=O)NCc1cccs1)c1nnnn1-c1ccccc1 | -6.07%
CCOc1ccc(C2C(C#N)=C(N)N(N(C)C)C3=C2C(=O)CCC3)cc1 (stereo unspecified) | 16.2%
Cc1ccc(C23CC4CC(CC(C(=O)NCC(=O)O)(C4)C2)C3)cc1 | 12.6%
CCC(C)(C)NC(=O)C(c1ccc(O)cc1)N(Cc1ccco1)C(=O)CCC(=O)Nc1ccccn1 (stereo unspecified) | 0.91%
COc1ccc(C(C)=O)cc1CSc1nc2nc(C)cc(C)n2n1 | -9.62%
Cc1cccc(N(C(=O)c2sc(C)nc2C)C(C(=O)NCC2CCCO2)c2ccccc2)c1 (stereo unspecified) | -8.32%
Cc1cc(C)cc(NC(=S)NCCc2c[nH]c3ccccc23)c1 | 30.6% (active)
CC(C)(C)NC(=O)CN(C(=O)c1csnn1)c1ccccc1-c1ccccc1 | -7.68%
CCCCCCCNc1nc(Cl)nc(NCCO)n1 | 12.8%
[2H]C(CCOS(N)(=O)=O)c1ccccc1 (stereo unspecified) | -9.88%
COc1cccc(NC(=O)C2C(c3ccccc3)C2(Cl)Cl)c1 (stereo unspecified) | -4.86%
COc1ccc(CNCCCNCc2ccc(OC)c(OC)c2)cc1OC | 5.96%
CCCCN=C1C([N+](=O)[O-])=CC=C2C1=NC1(CCCCC1)N2O | 9.17%
COC(=O)[C@]12C[C@H](CC(=O)NCc3ccc(C)o3)C(=O)N(CCC3=CCCCC3)C1=C[C@H](C(C)(C)C)O[C@@H]2C | 29.6% (active)
C=CCC[C@@H](CCCCC)OC(=O)/C=C/[C@@H](O)[C@H](O)C[C@H](O)CC=C | 32.8% (active)
CC(C)c1c(CN(C)C(C)Cc2ccccc2)n(C)n(-c2ccccc2)c1=O (stereo unspecified) | 3.82%
O=C(COc1ccc(Cl)cc1)N1CCN(S(=O)(=O)c2ccc(Cl)cc2)CC1 | 9.84%
CN(Cc1c(F)cccc1Cl)C(=O)COC(=O)Cn1cnc2ccccc2c1=O | -6.54%

Compound | inhibition
CC(C(=O)Nc1ccccc1-c1ccccc1)N1CCOCC1 (stereo unspecified) | 30% (active)
CN(C)c1ccc(N/C=C/C(=O)C(F)(F)F)cc1 | 65% (active)
COc1ccc(C(C#N)N2N=C(C)CC2(C)C)cc1 (stereo unspecified) | 4.09%
COC(=O)Cc1ccc(OC2(C)CCN(Cc3ccc4c(c3)OCCO4)C2)cc1 (stereo unspecified) | 0.88%
O=C(O)Cc1csc(NC(=O)CSc2nnnn2-c2ccc(O)cc2)n1 | -4.88%
Cc1noc(C)c1S(=O)(=O)N(C)C[C@H]1OCCCC[C@@H](C)Oc2ccc(NC(=O)CCCN(C)C)cc2C(=O)N([C@H](C)CO)C[C@@H]1C | -8.1%
Nc1ccc(N=Nc2ccccc2Cl)c(N)n1 | 30% (active)
CN1CCc2c(sc3c2c(NCc2ccco2)nc2nnnn23)C1 | -25.3%
COc1ccc(C2c3[nH]c4ccccc4c3C[C@H]3C(=O)N(CC(C)C)CC(=O)N23)c(OC)c1 (stereo partly specified) | -0.95%
CCN(CC)C(=O)C1=C(C)N(Cc2ccc(C(C)(C)C)cc2)C(=O)C(CC(=O)NCc2cccc3ccccc23)C1 (stereo unspecified) | 31.8% (active)
CN1CCN(c2ccncc2S(=O)(=O)N2CCCC2)CC1 | -8.15%
O=C(COc1coc(CN2CCN(c3ccccc3)CC2)cc1=O)N1CCc2ccccc21 | -8.86%
CCCCC(=O)N(C)c1c(CC)nc2c(OCc3ccc(Cl)cc3Cl)cccn12 | 28.5%
COC(=O)[C@]12C[C@H](CC(=O)NCc3ccccc3)C(=O)N(CCC3=CCCCC3)C1=C[C@H](C(C)C)O[C@@H]2C1CC1 | 23.1%
Cc1ccc(S(=O)(=O)N2CCOCC2)cc1C(=O)NC(=S)N(Cc1ccccc1)C(C)C | -6.59%
COc1ccc(C(C(=O)NC(C)(C)C)N(C(=O)Cn2nnc3ccccc32)c2ccc(C(C)=O)cc2)cc1O (stereo unspecified) | 21.7%
O=C1C=C(NS(=O)(=O)c2ccccc2)C(=O)c2ccccc21 | 41.9% (active)
COc1ccc(N2CCN(C3CCCCC3NS(=O)(=O)c3ccccc3)CC2)cc1 (stereo unspecified) | 19.5%
